The source of these data is PubChem BioAssay (Tox21).

Inconclusive results are not listed. The source made the active and inactive calls. Calls come from the whole dose curve; as a rule, active = well fitted cell-killing curve with a large enough effect in the repeat runs; inconclusive = weak or mixed curves; inactive = no such curve, though single readings can be large or run the other way.

A short description of this test: qHTS assay to identify small molecule antagonists of the peroxisome proliferator-activated receptor delta (PPARd) signaling pathway - cell viability counter screen (AID 743213). Note: nearly all actives have a fitted effect of over 50% in size. The note with it: PPARd-bla HEK293H viability, CellTiter-Glo luminescence, 17 h; series mostly up to 62 µM. From the text:
U.S. Tox21 Program National Center for Advancing Translational Sciences [NCATS] NIH Chemical Genomics Center [NCGC] U.S. Environmental Protection Agency [EPA] National Institutes of Environmental Health Sciences [NIEHS] National Toxicology Program [NTP] U.S. Food and Drug Administration [FDA] Tox21 Assay Overview: The peroxisome proliferator-activated receptors (PPARs) are lipid-activated transcription factors of the nuclear receptor superfamily with three distinct subtypes namely PPAR alpha, PPAR delta (PPARd) and PPAR gamma. All these subtypes heterodimerizes with Retinoid X receptor (RXR) and have different physiological functions. […] To identify the compounds that inhibit PPAR-delta signaling, GeneBLAzer PPAR delta UAS-bla HEK293H cell line (Invitrogen, Carlsbad, CA, USA) containing a beta-lactamase reporter gene under the control of an Upstream Activator Sequence (UAS) was used to screen the Tox21 compound library. The cytotoxicity of the Tox21 compound library against the PPARd-bla cell line was tested in parallel by measuring the cell viability using CellTiter-Glo assay (Promega, Madison, WI) in the same wells.
Tox21 Assay Protocol Summary: PPARd-bla cells were dispensed at 3000 cells/5uL/well in 1536-well black wall/clear bottom plates using a Multidrop Combi (Thermo Fisher Scientific, Waltham, MA) dispenser. After the assay plates were incubated at 37 C and 5% CO2 for 5 h, 23 nL of compounds dissolved in DMSO, positive controls or DMSO only was transferred to the assay plate by a Pintool station (Kalypsys, San Diego, CA), followed by addition of 1ul L165041 (300 nM, final concentration in the wells). The assay plates were incubated at 37 C for 17 h, and then 1 uL of LiveBLAzerTM B/G FRET substrate was added using a Bioraptr Flying Reagent Dispenser (FRD) workstation (Beckman Coulter, Indianapolis, IN, USA). The assay plates were incubated at room temperature for 2 h and fluorescence intensity was measured by an Envision plate reader (PerkinElmer, Shelton, CT). For cell viability readout that measures cytotoxicity, 3 ul/well of CellTiter-Glo reagent was added into the assay plates using a Bioraptr FRD. After 30 min incubation at room temperature, the luminescence intensity in the plates was measured using a ViewLux plate reader (PerkinElmer).
Consider `C=CCN=C=S`, for which the result was inactive.

Take `C=CC(=O)OCCCCCC(C)C`: the molecule was called inactive.

Turning to `O=C(O)C(Br)Br`, the outcome was inactive.

On to `COc1nc(NC(C)C)nc(NC(C)C)n1`, for which the outcome was inactive.

With `FC(F)(F)c1ccc(Cl)cc1`, the molecule was classed as inactive.

For the molecule `[N-]=[N+]=CC(=O)OC[C@H](N)C(=O)O`, the result was inactive.

In the case of `Nc1ncc([N+](=O)[O-])s1`, the call was inactive.

On to `O=C/C=C/c1ccccc1`, for which the outcome was inactive.

As to `CC(C)CCCCCCOC(=O)c1ccccc1C(=O)OCCCCCCC(C)C`, the molecule was classed as inactive.

As to `N#CN=C(N)N`, the outcome was inactive.

Take `Nc1ccc([As](=O)(O)O)cc1`: the molecule was classed as inactive.

Take `CCOP(=S)(OCC)Oc1cc(C)nc(C(C)C)n1`: the outcome was inactive.

As to `CNC(=O)O/N=C(\SC)C(=O)N(C)C`, the result was inactive.

As for `CCCCC(CC)C(=O)Cl` (stereo not given), the outcome was inactive.

In the case of `CN1C(=O)CCS(=O)(=O)C1c1ccc(Cl)cc1` (stereo not given), the call was inactive.

`CC(C)(C)C(=O)CCl`: the outcome was inactive.

For `CN(C)C(=O)C(c1ccccc1)c1ccccc1`, the call was inactive.

For the molecule `CNC(=O)O/N=C/C(C)(C)S(C)=O` (stereo not given), the result was inactive.

Consider `O=S(=O)(O)OOS(=O)(=O)O`, for which the call was inactive.

For `Cc1cccc(C)c1N`, the result was inactive.

Regarding `c1ccc2c(c1)CCCC2`, the molecule was called inactive.

Turning to `Nc1cccc(Cl)c1`, the call was inactive.

Turning to `O=[N+]([O-])c1cc([As](=O)(O)O)ccc1O`, the result was inactive.

In the case of `COC(=O)Nc1cccc(OC(=O)Nc2cccc(C)c2)c1`, the result was inactive.

For `CSc1nnc(C(C)(C)C)c(=O)n1N`, the molecule was classed as inactive.

Turning to `O=C(O)CCCc1ccc(N(CCCl)CCCl)cc1`, the molecule was called inactive.

Turning to `Cc1cc(O)ccc1Cl`, the molecule was called inactive.

As for `COc1cc(-c2ccc(N)c(OC)c2)ccc1N`, the result was inactive.

On to `COC(C)(C)CCCC(C)C/C=C/C(C)=C/C(=O)OC(C)C` (stereo not given), for which the molecule was called inactive.

With `Cl/C=C/Cl`, the molecule was classed as inactive.

With `C=CC(=O)OCC(CC)CCCC` (stereo not given), the molecule was called inactive.

With `Sc1ccccc1`, the call was inactive.

`Cc1ccc(O)c(C)c1`: the molecule was called inactive.

For the molecule `Nc1ccc(N)cc1`, the molecule was called inactive.

As to `Nc1nc(N)nc(NC2CC2)n1`, the result was inactive.

Take `N#Cc1ccccn1`: the result was inactive.

In the case of `O=C(O)c1cc(Oc2ccc(C(F)(F)F)cc2Cl)ccc1[N+](=O)[O-]`, the molecule was called inactive.

For `CN(C)CCC#N`, the molecule was classed as inactive.

For the molecule `CC(=O)C1CCOC1=O` (stereo not given), the molecule was called inactive.

As for `CCOP(=S)(OCC)Oc1ccc([N+](=O)[O-])cc1`, the outcome was inactive.
